A selection: hits, their analogues and other compounds. The true share with any hit is near 3.7%.
ELG1 DNA repair: inhibitors of ELG1-dependent DNA repair in HEK293T cells; HEK293T ELG1-luciferase reporter, luminescence, 16 h; DNA damage induced by 5-fluorouridine; Potency, µM (doses to about 46.1 µM), hits mostly inhibitors; actives 2.3% (n = 330,000); also: nearly all actives have a fitted effect of over 55% in size
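In this reporter screen, reduction of luminescence relative to DMSO vehicle indicated activity. Compounds and 5-fluorouridine were added together to 2,000 cells per well, incubated for 16 hr at 37 °C, then developed with ONE-Glo.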
A549 tox: counter-screen for Nrf2 inhibitors: cytotoxicity in A549 cells; A549 ARE-Fluc cells, CellTiter-Fluor viability, 18-24 h; Potency, µM (doses to about 46 µM), actives largely listed as inhibitors; actives 0.16% (n = 390,000)
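A549 ARE-Fluc cells in 5% FBS OPTI-MEM, 5000 cells/well, rested 2 h then exposed to compounds in concentration-response for 18-24 h at 37 °C. Viability by CellTiter-Fluor fluorescence (Ex 405/Em 525) after 30 min; luciferase luminescence (BugLite, 15 min, RT) read afterwards.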
Nrf2 activator: activates Nrf2 signaling. AID 624171. AREc32 ARE-luciferase reporter (MCF7-derived line), luminescence, 24 h. Potency, µM (titrated, usually from 46.1 µM), usual class: activators. actives 0.31% (n = 410,000); also: nearly all actives have a fitted effect of over 65% in size
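AREc32 cells carrying an ARE-driven firefly luciferase, 1000 cells/well in OPTI-MEM with 5% FBS, dosed after overnight attachment and incubated 24 hr at 37 deg C. Steady-Glo luminescence read after 30 min at RT.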
Nrf2 inh: Nrf2 pathway inhibition. actives 2.1% (n = 360,000). AID 504444. Potency, µM (top dose mostly 46 µM), usual class: inhibitors. A549 ARE-Fluc reporter, luciferase luminescence, 18-24 h; also: nearly all actives have a fitted effect of over 60% in size
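Nrf2 function is reported as luminescence of an ARE-controlled luciferase in A549 cells. Compounds were tested at several concentrations, and a CellTiter-Fluor read on the same wells flagged cytotoxicity.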
ELG1 FLuc counter: luciferase inhibition in cell-free luciferin readout for ELG1 hits | shares compounds with ELG1 DNA repair | cell-free firefly luciferase luminescence counter-screen, ViewLux | Potency, µM (top dose mostly 46.1 µM), most hits filed as inhibitors | actives 3% (n = 350) | AID 624247
ELG1-Luc inh: inhibits ELG1-dependent DNA repair in HEK293T cells, confirmed; Potency, µM (top dose mostly 46.1 µM), most hits filed as inhibitors; shares compounds with ELG1 DNA repair; HEK293T ELG1-luciferase levels, luminescence; cells co-treated with 5-fluorouridine; actives 68% (n = 670); also: nearly all actives have a fitted effect of over 55% in size
ELG1 MMS Luc: MMS-stimulated human ELG1 repair inhibition, confirmed. shares compounds with ELG1 DNA repair. HEK293T luciferase-tagged ELG1 level, MMS stimulated. Potency, µM (top dose mostly 46.1 µM), most hits filed as inhibitors. actives 53% (n = 670). AID 624249; also: nearly all actives have a fitted effect of over 60% in size
ELG1 5FU viab: confirmation of ELG1 repair inhibitors: viability with 5FU. shares compounds with ELG1 DNA repair. Potency, µM (titrated, usually from 46.1 µM), usual class: cytotoxic. cell viability with 5-FU, ELG1-dependent repair. AID 624250. 670 tested, under 10 active;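 also: ELG1-luc HEK293T cells cotreated with 5-fluorouridine at 10 µM final; viability measured 16 h after compound addition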
ELG1 MMS viab: confirmation of ELG1 repair inhibitors: viability with MMS; shares compounds with ELG1 DNA repair; Cell viability with MMS, ELG1-dependent DNA repair; Potency, µM (top dose mostly 46.1 µM), usual class: cytotoxic; actives 33% (n = 670); AID 624251;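 also: ELG1-luc HEK293T cells co-treated with 10 µM MMS; viability read 16 h after compound addition; nearly all actives have a fitted effect of over 60% in size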
Cell viab unstim: counter-screen for ELG1 repair inhibitors: unstimulated cell viability. cell viability counter-screen, unstimulated, luminescence. AID 624252. shares compounds with ELG1 DNA repair. Potency, µM (titrated, usually from 45.9 µM), hits mostly cytotoxic. actives 8% (n = 900);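 also: compound exposure lasted 16 hours before reading; nearly all actives have a fitted effect of over 55% in size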
FLuc enzyme: inhibits purified firefly luciferase, counter-screen for ELG1 hits; shares compounds with ELG1 DNA repair; purified firefly luciferase, luminescence counter-screen; Potency, µM (doses to about 57.5 µM), hits mostly inhibitors; actives 10% (n = 350)
Numbers stand for hits; – = inactive; ? = inconclusive; · = not tested or not shown. Calls follow the shape of the dose curve; as a rule, active = well fitted curve in the direction sought with a large enough effect; inconclusive = small, poorly fitted or top-dose-only effect, or another doubt; inactive = no such curve, though single readings can be large; an effect the other way counts as inactive or inconclusive.

SMILES	ELG1 DNA repair	A549 tox	Nrf2 activator	Nrf2 inh	ELG1-Luc inh	ELG1 MMS Luc	ELG1 5FU viab	ELG1 MMS viab	Cell viab unstim	others
Cc1ccc(Cn2ncc3c(N4CCN(CCc5ccccc5)CC4)ncnc32)cc1	3.7µM	–	–	?	?	3.5µM	–	4µM	?
CCOc1cc(C(=O)Nc2cccc(OCC(=O)N3CCOCC3)c2)cc(OCC)c1OCC	2.1µM	–	–	–	8.9µM	?	–	–	–
Cc1ccc(C2=NN(C(=O)CCl)C(c3ccco3)C2)o1 (configuration not stated)	2.3µM	–	–	–	22µM	4µM	?	7.1µM	?
Cc1ccc(NC(=O)Cn2c(=O)n(CCCCC(=O)NCCc3ccc(Cl)cc3)c(=O)c3ccccc32)cc1	·	–	–	–	·	·	·	·	·
COCCCNc1nc2cc(OC)c(OC)cc2c2nc(-c3ccccc3)nn12	4.1µM	–	–	?	2.2µM	?	?	–	?
COc1ccccc1Nc1ncnc2scc(-c3ccc(F)cc3)c12	·	–	–	·	·	·	·	·	·
O=C1CN(C(=O)COC(=O)c2ccc(Cl)c(S(=O)(=O)N3CCCCC3)c2)c2ccccc2N1	–	–	–	–	·	·	·	·	·
COc1ccc(NC(=O)CN(Cc2ccccc2)Cc2ccccc2)cc1S(N)(=O)=O	–	?	–	–	·	·	·	·	·
O=C(Nc1ccc(N2CCN(C(=O)c3ccco3)CC2)cc1)c1ccc([N+](=O)[O-])cc1Cl	4.6µM	–	–	?	6.3µM	7.1µM	?	?	?
CCOCCn1ccc2c(OCC(=O)Nc3cc(OC)ccc3OC)cccc2c1=O	4.1µM	–	–	?	11µM	16µM	?	?	?
COc1cccc(-c2nc(-c3ccc4c(c3)-c3ccccc3S4(=O)=O)c(-c3ccccc3)[nH]2)c1OC	2.6µM	–	–	–	3.5µM	–	?	?	–
Cn1c(=O)c2c(nc(NC(Cc3ccccc3)C(=O)O)n2Cc2ccccc2)n(C)c1=O (configuration not stated)	–	–	–	·	?	–	–	–	–	ELG1 FLuc counter=–;FLuc enzyme=–
COc1cc(C(=O)NC(=S)Nc2ccc3c(c2)OCO3)cc(OC)c1OC	?	–	–	–	·	·	·	·	·
COc1ccc(-c2cc(C(=O)Nc3ccc(C(N)=O)cc3)c3ccccc3n2)cc1OC	?	–	–	–	·	·	·	·	·
Cc1c(C(C)C)c(=O)n(-c2ccc(S(=O)(=O)N3CCOCC3)cc2)n1C	–	–	–	?	·	·	·	·	·
COCCNC(=O)c1cc2c(c(-c3cccc(C#CC(C)(C)O)c3)n1)[C@@H](CCO)N(S(=O)C(C)(C)C)C2 (some centres not stated)	·	·	–	·	·	·	·	·	·
CCOC(=O)C1C(C(=O)OC)=C(c2ccc(OC)cc2)c2ccc(OC)cc2N1S(=O)(=O)C(F)(F)F (configuration not stated)	4.1µM	–	–	–	5.6µM	?	?	–	–
CNC(=O)c1cnn2c(C)cc(C)nc12	·	–	·	–	·	·	·	·	·
Cc1ccc(C)c(NC(=O)Cn2c(=O)n(CCCS(=O)(=O)C3CCCCC3)c(=O)c3ccccc32)c1	·	–	–	–	·	·	·	·	·
CCCCc1ccc(NC(=O)c2ccc(N(C)S(C)(=O)=O)cc2)cc1	1.5µM	–	–	?	?	0.44µM	–	0.63µM	?
CC(=O)c1cccc(NC(=O)c2ccc(Cl)c(S(=O)(=O)N3CCOCC3)c2)c1	·	–	–	–	·	·	·	·	·
Cc1cc(Cl)c(S(N)(=O)=O)cc1OCC(=O)NC1CCCCC1	–	–	–	–	·	·	·	·	·

Screens deposited in PubChem BioAssay by National Center for Advancing Translational Sciences (NCATS).
